The test system of experiment [1] is Saccharomyces cerevisiae BY4741 SeMeCo community. Briefly: z-score of prototroph abundance vs DMSO median; higher = larger share of this subpopulation than in DMSO controls. The conditions noted are these: 10 µM; 24 h; SM minimal medium; subpopulation (auxotrophy): Prototroph. An outline of the steps: (§1)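 Scoring was based on each subpopulation's abundance, expressed as a z-score against the vehicle-well median. A Saccharomyces cerevisiae BY4741 community with four plasmids, each restoring one auxotrophy and encoding a distinct fluorescent protein, was pre-grown overnight to OD600 1.0, diluted to 0.3, and added at 70 µl to 384-well plates acoustically predosed with library drugs (10 µM final). It then grew 24 h in minimal SM medium before paraformaldehyde fixation and automated confocal microscopy, with single-auxotroph fluorescent strains setting thresholds and autofluorescence correction.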

Experiment [2] shares this test system. Description: z-score of subpopulation abundance vs DMSO median, subpopulation auxotrophic for M; higher = larger share of this subpopulation than in DMSO controls. Conditions: 10 µM; 24 h; SM minimal medium; subpopulation (auxotrophy): M. The procedure, abridged:
as §1

Experiment [3] shares this test system. Description: z-score of subpopulation abundance vs DMSO median, subpopulation auxotrophic for U; higher = larger share of this subpopulation than in DMSO controls. Conditions: 10 µM; 24 h; SM minimal medium; subpopulation (auxotrophy): U. An outline of the steps:
as §1

Experiment [4] shares this test system. Briefly: z-score of subpopulation abundance vs DMSO median, subpopulation auxotrophic for H; higher = larger share of this subpopulation than in DMSO controls. The conditions noted are these: 10 µM; 24 h; SM minimal medium; subpopulation (auxotrophy): H. An outline of the steps: as §1
For experiment [5] the test system is unchanged. Description: z-score of subpopulation abundance vs DMSO median, subpopulation auxotrophic for LM; higher = larger share of this subpopulation than in DMSO controls. Conditions: 10 µM; 24 h; SM minimal medium; subpopulation (auxotrophy): LM. The procedure, abridged: as §1
Experiment [6] shares this test system. Description: z-score of subpopulation abundance vs DMSO median, subpopulation auxotrophic for HM; higher = larger share of this subpopulation than in DMSO controls. The conditions noted are these: 10 µM; 24 h; SM minimal medium; subpopulation (auxotrophy): HM. An outline of the steps: as §1
For experiment [7] the test system is unchanged. Description: z-score of subpopulation abundance vs DMSO median, subpopulation auxotrophic for HU; higher = larger share of this subpopulation than in DMSO controls. The conditions noted are these: 10 µM; 24 h; SM minimal medium; subpopulation (auxotrophy): HU. An outline of the steps:
as §1

Experiment [8] shares this test system. Briefly: z-score of subpopulation abundance vs DMSO median, subpopulation auxotrophic for UM; higher = larger share of this subpopulation than in DMSO controls. The conditions noted are these: 10 µM; 24 h; SM minimal medium; subpopulation (auxotrophy): UM. The procedure, abridged:
as §1

Experiment [9] shares this test system. Description: z-score of subpopulation abundance vs DMSO median, subpopulation auxotrophic for HL; higher = larger share of this subpopulation than in DMSO controls. Conditions: 10 µM; 24 h; SM minimal medium; subpopulation (auxotrophy): HL. An outline of the steps: as §1
Experiment [10] shares this test system. Description: z-score of subpopulation abundance vs DMSO median, subpopulation auxotrophic for HLU; higher = larger share of this subpopulation than in DMSO controls. The conditions noted are these: 10 µM; 24 h; SM minimal medium; subpopulation (auxotrophy): HLU. The procedure, abridged:
as §1

Experiment [11] has the same test system. Description: z-score of subpopulation abundance vs DMSO median, subpopulation auxotrophic for HLM; higher = larger share of this subpopulation than in DMSO controls. The conditions noted are these: 10 µM; 24 h; SM minimal medium; subpopulation (auxotrophy): HLM. The procedure, abridged: as §1
The test system is the same in experiment [12]. Description: z-score of subpopulation abundance vs DMSO median, subpopulation auxotrophic for LUM; higher = larger share of this subpopulation than in DMSO controls. Conditions: 10 µM; 24 h; SM minimal medium; subpopulation (auxotrophy): LUM. The procedure, abridged: as §1
Experiment [13] shares this test system. Description: mean cell size (pixel area) (pixels); higher = larger cells. The conditions noted are these: 10 µM; 24 h; SM minimal medium. An outline of the steps:
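A fluorescent Saccharomyces cerevisiae BY4741 community carrying four plasmids was used, with each plasmid complementing one auxotrophy and bearing a fluorescent marker. An overnight preculture at OD600 = 1.0 was diluted to OD600 = 0.3, and 70 µl went into 384-well plates acoustically predosed with drug (final 10 µM) in SM medium for 24 h. After paraformaldehyde fixation, cells were imaged by automated confocal microscopy and analysed in Harmony, giving the mean cell pixel area per well. Each value is the average of 3 replicates. Same SeMeCo high-content imaging drug screen: Selleck FDA-approved drugs at 10 µM, 24 h in SM medium, 384-well plates, 3 replicates.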

Experiment [14] shares this test system. Briefly: z-score of subpopulation abundance vs DMSO median, subpopulation auxotrophic for HUM; higher = larger share of this subpopulation than in DMSO controls. Conditions: 10 µM; 24 h; SM minimal medium; subpopulation (auxotrophy): HUM. The procedure, abridged: as §1
Experiment [15] shares this test system. Description: z-score of subpopulation abundance vs DMSO median, subpopulation auxotrophic for HLUM; higher = larger share of this subpopulation than in DMSO controls. The conditions noted are these: 10 µM; 24 h; SM minimal medium; subpopulation (auxotrophy): HLUM. The procedure, abridged:
as §1

For experiment [16] the test system is unchanged. Briefly: z-score of subpopulation abundance vs DMSO median, subpopulation auxotrophic for L; higher = larger share of this subpopulation than in DMSO controls. The conditions noted are these: 10 µM; 24 h; SM minimal medium; subpopulation (auxotrophy): L. The procedure, abridged:
as §1

For experiment [17] the test system is unchanged. Description: z-score of subpopulation abundance vs DMSO median, subpopulation auxotrophic for LU; higher = larger share of this subpopulation than in DMSO controls. Conditions: 10 µM; 24 h; SM minimal medium; subpopulation (auxotrophy): LU. The procedure, abridged:
as §1

Each structure is given as a SMILES string. Structures can show the parent of a compound that is named as a salt. ± gives the standard deviation of the averaged measurements.

Consider `CCCCCCCCCC(=O)NC1C(Oc2c3cc4cc2Oc2ccc(cc2Cl)C(OC2OC(CO)C(O)C(O)C2NC(C)=O)C2NC(=O)C(NC(=O)C4NC(=O)C4NC(=O)C(Cc5ccc(c(Cl)c5)O3)NC(=O)C(N)c3ccc(O)c(c3)Oc3cc(O)cc4c3)c3ccc(O)c(c3)-c3c(OC4OC(CO)C(O)C(O)C4O)cc(O)cc3C(C(=O)O)NC2=O)OC(CO)C(O)C1O` (stereo unspecified) [Teicoplanin], for which the “z-score of prototroph abundance” value in experiment [1] is -0.99. Also, the “z-score of subpopulation abundance” value was 0.97 in experiment [2]; -0.01 in experiment [3]; 0.94 in [4]; 0.75 in [5]; 1.4 in experiment [6]; 0.39 in experiment [7]. The “z-score of subpopulation abundance” value is 0.78 in experiment [8]; 1.01 in experiment [9]; -0.15 in experiment [10]; -0.07 in experiment [11]; 0.85 in experiment [12].
`COC(=O)C1=C(C)NC(C)=C(C(=O)OCCN(C)Cc2ccccc2)C1c1cccc([N+](=O)[O-])c1` (stereo unspecified) [Nicardipine HCl] showed a mean cell size in [13] of 12.4 ± 0.28. Also, in [1], the “z-score of prototroph abundance” value is -0.59. Besides, the “z-score of subpopulation abundance” value in experiment [2] was 1.01; in experiment [4], 0.19; in experiment [5] it was 1.01; in [6], 0.65; in experiment [8] it was 0.26; in experiment [9], -0.11. The “z-score of subpopulation abundance” value is 0.11 in experiment [10]; -0.22 in [11]; 0.62 in experiment [14]; -0.01 in experiment [12]; -0.44 in [15].
With `NC1CCN(c2nc3c(cc2F)c(=O)c(C(=O)O)cn3-c2ccc(F)cc2F)C1` (stereo unspecified) [Tosufloxacin p-Toluenesulfonate Hydrate], the mean cell size in experiment [13] came to 12.3 ± 0.29. Further, in experiment [1], the “z-score of prototroph abundance” value is 0.74. Moreover, the “z-score of subpopulation abundance” value in experiment [2] was -0.77; in experiment [16], -0.11; in experiment [3] it was -0.39; in [4], 0.41; in [5] it was -0.53; in [6], -0.46. For the same molecule, the “z-score of subpopulation abundance” value in [7] is -0.62; in experiment [8], -0.74; in experiment [9] it was -0.52; in experiment [10], 0.67; in experiment [14], -0.83; in experiment [12], -0.71. Further, the “z-score of subpopulation abundance” value in experiment [15] is -0.36.
`CCOC(=O)c1ccc(N)cc1` [Benzocaine] registered a mean cell size in experiment [13] of 12.5 ± 0.19. In addition, in experiment [1], the “z-score of prototroph abundance” value was found to be 0.6. For the same molecule, the “z-score of subpopulation abundance” value was 1.02 in experiment [2]; -1.34 in experiment [3]; 0.27 in experiment [4]; 0.32 in experiment [5]; 0.67 in experiment [6]; -1.28 in [7]. Besides, the “z-score of subpopulation abundance” value was -0.58 in experiment [8]; -1.2 in experiment [9]; -0.97 in experiment [10]; -0.48 in [14]; -0.29 in experiment [12]; -0.38 in experiment [15].
As for `CCN(CC)CCOC(=O)c1ccc(N)cc1Cl` [Chloroprocaine HCl], the mean cell size in experiment [13] was 12.51 ± 0.1. Further, the “z-score of prototroph abundance” value in experiment [1] was -0.55. Also, the “z-score of subpopulation abundance” value in experiment [16] is 0.95; in experiment [3], 0.25; in experiment [4] it was -0.3; in experiment [17], 0.13; in [5], 0.62; in [6], -0.02. For the same molecule, the “z-score of subpopulation abundance” value in experiment [7] is -0.26; in experiment [8], 0.74; in experiment [9] it was -0.09; in experiment [10], 0.39; in experiment [11], -0.23; in experiment [14] it was 0.14. The “z-score of subpopulation abundance” value worked out at 0.45 in experiment [12] and 0.58 in experiment [15].
In experiment [13], `CC1(C)S[C@@H]2[C@H](NC(=O)C(c3ccccc3)S(=O)(=O)O)C(=O)N2[C@H]1C(=O)O` (stereo partly specified) [Sulbenicillin Sodium] came in with a mean cell size of 12.35 ± 0.08. The “z-score of prototroph abundance” value in experiment [1] is -0.72. Further, the “z-score of subpopulation abundance” value is 0.41 in [2]; -0.32 in experiment [16]; 1.09 in experiment [3]; 1.2 in experiment [4]; -0.34 in experiment [5]; 0.51 in [7]. In addition, the “z-score of subpopulation abundance” value amounted to 1.5 in experiment [8]; 0.63 in [9]; 0.86 in experiment [10]; 0.65 in experiment [12]; 1.16 in experiment [15].
Molecule `COc1cccc(-c2c(C)n(Cc3c(F)cccc3C(F)(F)F)c(=O)n(C[C@H](NCCCC(=O)O)c3ccccc3)c2=O)c1F` [Elagolix Sodium] had a mean cell size in experiment [13] of 12.5 ± 0.27. Also, the “z-score of prototroph abundance” value in [1] stood at 0.61. Also, the “z-score of subpopulation abundance” value was -0.72 in experiment [2]; -0.55 in experiment [16]; 0.24 in [3]; -0.38 in experiment [5]; -0.13 in [6]; 0.74 in [7]. Also, the “z-score of subpopulation abundance” value was -0.27 in experiment [8]; 0.13 in [9]; -0.37 in experiment [10]; 0.12 in experiment [14]; -0.77 in experiment [12].

Source of the values: the supplement of paper PMC8975748.
